Test [1] can be described thus: qHTS assay to test for compound auto fluorescence at 535 nm (green) in HEK293 cells (AID 720680). (In general: In qHTS, concentration-response curves come from the screen itself.)
Test [2] in a line: qHTS assay to test for compound auto fluorescence at 460 nm (blue) in HEK293 cell free culture (AID 720681). The essentials: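 Test compounds were pinned into cell-free culture medium (DMEM with 10% FBS) and fluorescence was read directly at Ex/Em 405/460 nm. Signals were expressed as fluorescence equivalents of triamterene, with DMSO vehicle as control.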
Test [3] is described as follows: qHTS assay to test for compound auto fluorescence at 535 nm (green) in HEK293 cell free culture (AID 720682). Put shortly: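 Green-channel intensity (Ex/Em 485/535 nm) was recorded from compound-treated wells containing only DMEM with 10% FBS. Fluorescein provided the equivalency standard.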
A short description of test [4]: qHTS assay to test for compound auto fluorescence at 590 nm (red) in HEK293 cell free culture (AID 720683). Put shortly:
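Tox21 10K library compounds were pinned into cell-free DMEM with 10% FBS and fluorescence was read at excitation 540 nm. Activity is expressed as Rose Bengal sodium equivalency.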

Test [5] in a line: qHTS assay to test for compound auto fluorescence at 460 nm (blue) in HepG2 cell free culture (AID 720685). Put shortly: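 Compound (23 nL) or DMSO pinned into cell-free MEM with 10% FBS; blue fluorescence read at 405/460 nm excitation/emission, expressed as auto-fluorescence equivalency to triamterene.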
Test [6] is described as follows: qHTS assay to test for compound auto fluorescence at 535 nm (green) in HepG2 cell free culture (AID 720686).
Test [7] can be described thus: qHTS assay to test for compound auto fluorescence at 460 nm (blue) in HepG2 cells (AID 720687). The essentials:
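Cells (2,000/well in MEM with 10% FBS) attached overnight at 37 C, then were exposed to compound or DMSO for 1 hr at 37 C, 5% CO2. Fluorescence read at Ex/Em 405/460 nm, expressed as triamterene-equivalent signal.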

Test [8] can be described thus: qHTS assay to identify small molecule antagonists of the glucocorticoid receptor (GR) signaling pathway - cell viability counter screen (AID 720693). Also: nearly all actives have a fitted effect of over 55% in size.
The nature of test [9]: qHTS assay for identifying genotoxic compounds that show differential cytotoxicity against isogenic chicken DT40 cell lines with known DNA damage response pathways - wild type cell line (AID 743012). Also: nearly all actives have a fitted effect of over 60% in size. Put shortly:
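Cells (DT40 wild type, 300/well) are treated with DMSO-dissolved compounds after a ~0.5 h pre-incubation and kept 40 h at 37 C/5% CO2. Viability is then measured by CellTiter-Glo luminescence following 30 min at room temperature.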

A short description of test [10]: qHTS assay for identifying genotoxic compounds that show differential cytotoxicity against isogenic chicken DT40 cell lines with known DNA damage response pathways - Rev3 mutant cell line (AID 743014). Also: nearly all actives have a fitted effect of over 55% in size.
Test [11] can be described thus: qHTS assay for identifying genotoxic compounds that show differential cytotoxicity against isogenic chicken DT40 cell lines with known DNA damage response pathways - Rad54/Ku70 mutant cell line (AID 743015). Also: nearly all actives have a fitted effect of over 60% in size. Also: potency is read from the fitted curve at half-maximal effect.
The nature of test [12]: qHTS assay to identify small molecule antagonists of the androgen receptor (AR) signaling pathway - cell viability counter screen (AID 743033; also: nearly all actives have a fitted effect of over 45% in size).
Test [13] is described as follows: qHTS assay to identify small molecule antagonists of the thyroid receptor (TR) signaling pathway - cell viability counter screen (AID 743064). Also: nearly all actives have a fitted effect of over 50% in size. Also: potency is read from the fitted curve at half-maximal effect. Put shortly: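 In rat pituitary GH3.TRE-Luc reporter cells co-exposed to compound and 1 nM T3 for 23.5 h, cytotoxicity was assessed with CellTiter-Fluor in the same wells, read by fluorescence.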
Test [14] concerns the target Glucocorticoid receptor (Homo sapiens) (UniProt P04150). In words: qHTS assay to identify small molecule agonists of the glucocorticoid receptor (GR) signaling pathway (AID 720691; active = well fitted activation curve with a large enough effect in the signal ratio in the repeat runs, not every such curve was filed as active; the % refers to the signal ratio). Put shortly:
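Agonist mode in a HeLa line carrying a GRE-controlled beta-lactamase reporter. Compounds act for 18 h at 37 C before a 2 h room-temperature FRET substrate step and fluorescence reading.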

Test [15] has the same target. In words: qHTS assay to identify small molecule antagonists of the glucocorticoid receptor (GR) signaling pathway (AID 720692; active = well fitted inhibition curve with a large enough effect in the signal ratio in the repeat runs, not every such curve was filed as active; the % refers to the signal ratio). The essentials: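 Cells plated, rested 4 h at 37 C/5% CO2; compounds in DMSO pin-transferred; dexamethasone added to 5 nM final; 18 h at 37 C; B/G FRET substrate added, 2 h room temperature; fluorescence measured.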
Test [16] in a line: qHTS assay to identify small molecule antagonists of the androgen receptor (AR) signaling pathway using the MDA cell line - cell viability counter screen (AID 743041; also: nearly all actives have a fitted effect of over 45% in size). The essentials: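 Viability counter screen run alongside the AR antagonist reporter: cells seeded 5 h before compound, R1881 added, 16 h incubation at 37C without CO2, fluorescent CellTiter-Fluor signal quantified.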

Test [17] is described as follows: qHTS assay to test for compound auto fluorescence at 590 nm (red) in HepG2 cell free culture (AID 720684). The essentials: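 Measured in medium alone (MEM containing 10% FBS) following pintool addition of compound; emission at 590 nm with 540 nm excitation, referenced to Rose Bengal sodium.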
Test [18] deals with Androgen receptor (Homo sapiens) (UniProt P10275). In words: qHTS assay to identify small molecule agonists of the androgen receptor (AR) signaling pathway using the MDA cell line (AID 743040; also: nearly all actives have a fitted effect of over 20% in size). The essentials: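 Luminescence from ONE-Glo, read after 30 min at room temperature, reflects MMTV-driven luciferase in MDA-kb2 cells (AR- and GR-responsive). Treatment lasted 16 h at 37C, 0% CO2.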
Androgen receptor (Homo sapiens), sequence (P10275 whole entry, looked up): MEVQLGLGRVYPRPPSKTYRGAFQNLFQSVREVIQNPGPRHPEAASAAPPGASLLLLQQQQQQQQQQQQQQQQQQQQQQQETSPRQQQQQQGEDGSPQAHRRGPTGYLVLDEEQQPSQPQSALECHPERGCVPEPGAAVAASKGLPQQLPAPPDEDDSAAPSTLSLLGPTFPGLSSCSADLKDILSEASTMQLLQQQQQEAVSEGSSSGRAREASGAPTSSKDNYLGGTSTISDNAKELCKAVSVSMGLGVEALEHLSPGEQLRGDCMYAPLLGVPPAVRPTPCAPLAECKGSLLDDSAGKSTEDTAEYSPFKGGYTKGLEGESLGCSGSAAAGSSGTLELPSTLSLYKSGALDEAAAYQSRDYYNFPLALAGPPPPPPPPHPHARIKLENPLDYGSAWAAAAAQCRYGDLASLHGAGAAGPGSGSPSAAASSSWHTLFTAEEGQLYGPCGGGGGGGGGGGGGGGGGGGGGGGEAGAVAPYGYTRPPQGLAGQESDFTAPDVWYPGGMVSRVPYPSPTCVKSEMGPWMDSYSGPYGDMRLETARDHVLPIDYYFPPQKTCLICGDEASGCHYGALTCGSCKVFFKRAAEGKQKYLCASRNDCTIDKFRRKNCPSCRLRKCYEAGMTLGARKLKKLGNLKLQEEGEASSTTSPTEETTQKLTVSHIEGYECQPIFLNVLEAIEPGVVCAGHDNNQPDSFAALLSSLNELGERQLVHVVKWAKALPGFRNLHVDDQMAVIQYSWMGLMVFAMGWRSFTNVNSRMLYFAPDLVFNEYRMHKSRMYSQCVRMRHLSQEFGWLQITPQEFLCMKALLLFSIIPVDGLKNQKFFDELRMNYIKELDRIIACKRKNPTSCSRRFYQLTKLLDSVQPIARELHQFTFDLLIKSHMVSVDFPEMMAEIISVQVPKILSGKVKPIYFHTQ

Test [19] has the same target. Description: qHTS assay to identify small molecule antagonists of the androgen receptor (AR) signaling pathway using the MDA cell line (AID 743042; also: nearly all actives have a fitted effect of over 55% in size). Put shortly:
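MDA-kb2 cells (human breast carcinoma, stably carrying an MMTV-luciferase reporter responsive to AR and GR) were plated at 3,000 cells/well and preincubated 5 hr at 37C, then given compound plus R1881 agonist for 16 h. ONE-Glo luminescence was read.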

The target is the same in test [20]. In words: qHTS assay to identify small molecule antagonists of the androgen receptor (AR) signaling pathway (AID 743035; active = well fitted inhibition curve with a large enough effect in the signal ratio in the repeat runs, not every such curve was filed as active; the % refers to the signal ratio). The essentials:
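Antagonism is scored as loss of R1881-driven beta-lactamase reporter expression in HEK293 cells carrying the reporter under a UAS element, after 16 h co-treatment at 37C and a 2 h room-temperature FRET substrate read.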

Unmarked numbers belong to inactive results. Records with an inconclusive call do not appear. Activity calls are given as the source filed them. Unless noted, calls follow the shape of the dose curve; as a rule, active = well fitted curve in the direction sought with a large enough effect in the repeat runs; inconclusive = weak or mixed curves; inactive = no such curve, though single readings can be large; an effect the other way counts as inactive or inconclusive.

The results in this text go back to PubChem BioAssay (Tox21).
% is scaled to controls: 0 for no effect and ±100 for the full control effect.

Glucocorticoid receptor (Homo sapiens), sequence (P04150 whole entry, looked up): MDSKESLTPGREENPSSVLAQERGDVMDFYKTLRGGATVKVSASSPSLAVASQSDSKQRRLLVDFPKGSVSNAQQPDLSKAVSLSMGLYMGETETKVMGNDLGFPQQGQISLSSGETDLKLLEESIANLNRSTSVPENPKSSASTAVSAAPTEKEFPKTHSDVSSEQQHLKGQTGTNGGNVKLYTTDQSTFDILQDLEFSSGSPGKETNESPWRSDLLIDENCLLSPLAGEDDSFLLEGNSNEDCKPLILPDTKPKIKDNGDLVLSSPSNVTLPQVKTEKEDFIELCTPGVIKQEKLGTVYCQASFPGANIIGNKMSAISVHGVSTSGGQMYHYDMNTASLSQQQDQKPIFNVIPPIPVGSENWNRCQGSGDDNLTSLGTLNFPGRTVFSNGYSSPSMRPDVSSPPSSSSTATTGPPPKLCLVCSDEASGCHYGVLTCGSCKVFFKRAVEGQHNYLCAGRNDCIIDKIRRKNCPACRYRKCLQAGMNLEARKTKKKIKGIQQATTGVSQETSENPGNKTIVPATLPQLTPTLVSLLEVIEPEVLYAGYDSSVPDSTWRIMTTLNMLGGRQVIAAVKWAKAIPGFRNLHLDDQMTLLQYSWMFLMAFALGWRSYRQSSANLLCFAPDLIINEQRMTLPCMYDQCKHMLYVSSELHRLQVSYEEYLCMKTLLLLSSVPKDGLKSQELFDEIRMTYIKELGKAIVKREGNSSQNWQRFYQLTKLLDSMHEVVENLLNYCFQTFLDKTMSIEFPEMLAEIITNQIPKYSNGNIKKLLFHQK

`CC(O)CCCCn1c(=O)c2c(ncn2C)n(C)c1=O` (stereo not drawn): the call in test [1], in [2], in test [3], in test [4], in [5] and in test [6] was inactive. Also, the outcome in [7], in test [8] and in [12] was inactive. The Potency entry in [9], in test [10], in test [11] and in [13] was “inactive” in each case.
As for `O=C1Nc2ccccc2C1=O`, the result in test [1], in test [2], in test [3], in [4], in [5] and in test [6] was inactive. Further, the result in [7], in test [15], in [8], in test [12] and in [16] was inactive. The Potency entry in [14], in [10], in test [11] and in test [13] was “inactive” throughout.
On to `Cc1ccc(OC(=O)CC(C)C)cc1`, for which the molecule was called inactive in test [1], in test [2], in [3], in test [4], in [5] and in [8]. In addition, the result in test [12] and in [16] was inactive. Besides, the Potency entry in [14], in test [9], in test [10] and in test [13] was “inactive” each time.
In the case of `CCO/C=C1\N=C(c2ccccc2)OC1=O`, the call in test [1], in test [2], in test [3], in [4], in test [5] and in [6] was inactive. Besides, the molecule was classed as inactive in test [7], in [12] and in test [16]. In addition, in [14], the Potency entry is “inactive”. In addition, the Potency in test [11] was 48.4 µM (active); in test [13], 68.3 µM (active).
Turning to `COc1ccc(Cl)cc1C`, the molecule was classed as inactive in [1], in [2], in test [4], in test [17], in test [5] and in [7]. In addition, the outcome in test [15] and in test [8] was inactive. Also, the Potency result in [14], in test [9], in [10], in test [11] and in [13] was “inactive” throughout.
As for `CC(C)(C)OC(=O)c1ccccc1C(=O)O`, the outcome in test [1], in [2], in test [4], in test [17], in [5] and in test [6] was inactive. In addition, the outcome in [12] and in test [16] was inactive. The Potency result in test [9], in test [10], in [11] and in test [13] was “inactive” each time.
With `CC/C=C\CCOC(=O)c1ccccc1`, the molecule was classed as inactive in test [1], in test [2], in test [4], in test [17], in [5] and in [6]. In addition, the call in test [7], in test [8], in [18], in test [16] and in test [19] was inactive. Besides, the Potency result in test [14], in test [9], in [10], in test [11] and in [13] was “inactive” throughout.
Regarding `Cc1ccc(S(=O)(=O)NC(=O)NN2CC3CCCC3C2)cc1` (stereo not drawn), in test [1], the fluorescence, % of fluorescein is -0.0141% [at 18.6 µM]. Besides, the fluorescence, % of fluorescent control in [2] is 0.0029% [at 18.6 µM]; in test [4], 0.167% [at 18.6 µM]; in test [5], -0.0187% [at 18.6 µM]. In addition, the fluorescence, % of Rose Bengal in [17] was 0.0439% [at 18.6 µM]. The call in test [8], in [12] and in test [16] was inactive. The Potency entry in test [9], in test [10], in test [11] and in [13] was “inactive” in each case.
As for `Cc1cccc(N)n1`, the molecule was called inactive in test [1], in test [2], in [4], in test [5], in test [6] and in test [12]. For the same molecule, the molecule was called inactive in test [16]. Moreover, in test [13], the Potency entry is “inactive”.
As to `NS(=O)(=O)c1cc2c(cc1C(F)(F)F)NCNS2(=O)=O`, the fluorescence, % of fluorescein in test [1] was -0.0035% [at 18.6 µM]. In addition, the fluorescence, % of fluorescent control in test [2] is 0.05% [at 18.6 µM]; in test [4], 0.0039% [at 18.6 µM]; in test [5], -0.157% [at 18.6 µM]. For the same molecule, the Potency entry in test [14], in [9], in test [10], in test [11] and in [13] was “inactive” throughout. For the same molecule, the molecule was called inactive in test [8] and in [16].
Take `CN(C)CCCN(C)C`: in [1], the fluorescence, % of fluorescein is -0.137% [at 3.72 µM]. Moreover, the fluorescence, % of fluorescent control in test [2] is -0.55% [at 3.72 µM]; in [4] it was -0.816% [at 3.72 µM]; in test [5], -0.358% [at 3.72 µM]; in test [7] it was -0.76% [at 3.72 µM]. For the same molecule, the fluorescence, % of Rose Bengal in test [17] is -0.0354% [at 3.72 µM]. In addition, the fluorescence, % of fluorescein control in test [6] was -0.197% [at 3.72 µM]. Moreover, the activation in [14] was -0.0659% [at 6.9 µM]. Moreover, the figures for the viability change, negative = cytotoxic in [8] and in test [16] were 3.46% [at 7.04 µM] and 5.47% [at 8.47 µM], respectively. For the same molecule, the activity change, negative = cytotoxicity in [9] was -5.84% [at 8.52 µM]; in test [11], 3.34% [at 8.55 µM]; in test [12] it was 3.01% [at 7.04 µM]. For the same molecule, in test [10], the activity, negative = cytotoxicity is -13% [at 8.53 µM]. For the same molecule, the activity change, negative = cytotoxic in test [13] is 20.5% [at 8.44 µM].
Regarding `Cc1ccc2cccnc2c1`, the molecule was called inactive in test [1], in [2], in [4], in test [17], in [5] and in test [7]. For the same molecule, the molecule was classed as inactive in test [8], in [20], in [18] and in test [19]. Also, the Potency result in test [14], in test [9], in test [10], in test [11] and in test [13] was “inactive” each time.
For the molecule `CC(C)(Sc1cc(C(C)(C)C)c(O)c(C(C)(C)C)c1)Sc1cc(C(C)(C)C)c(O)c(C(C)(C)C)c1`, the fluorescence, % of fluorescein in test [1] is 0.0112% [at 18.6 µM]. Further, the fluorescence, % of fluorescent control in [2] was -0.101% [at 18.6 µM]; in [4], -0.146% [at 18.6 µM]; in test [5], -0.0941% [at 18.6 µM]; in [7] it was 0.0012% [at 18.6 µM]. Also, in test [6], the fluorescence, % of fluorescein control was -0.106% [at 18.6 µM]. Moreover, the Potency entry in [14], in test [9], in test [10], in test [11] and in [13] was “inactive” each time. Besides, the molecule was called inactive in test [8], in test [12] and in test [16].
